We go through 36 molecules from PubChem BioAssay (NCATS).

Results filed as inconclusive are left out. A call without a number means that no potency is given here. Active and inactive are the calls of the source. Calls come from the whole dose curve; as a rule, active = well fitted activation curve with a large enough effect in the main read-out, with a control signal flat (not every such curve was filed as active); inconclusive = small, poorly fitted or top-dose-only effect, or effect the other way, or a change in a side signal; inactive = flat fitted curve, though single readings scatter.

For the assay, the target named is 3',5'-cyclic-AMP phosphodiesterase 4B (Homo sapiens) (UniProt Q07343). The assay can be described thus: qHTS Assay for Inhibitors of PDE-IV (AID 607). Particulars: HEK293 ACTOne CNG channel cells, membrane potential fluorescence; series mostly up to 22.9 µM. The method, boiled down: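 The readout is membrane depolarisation from a cAMP-sensing CNG channel, detected with a potential dye at ex 535/em 590. Cells were HEK293-derived (endogenous PDE-IV) at 1000 cells/well, titrated up to 22.9 uM final.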
Sequence of 3',5'-cyclic-AMP phosphodiesterase 4B (Homo sapiens) (Q07343 whole entry, looked up): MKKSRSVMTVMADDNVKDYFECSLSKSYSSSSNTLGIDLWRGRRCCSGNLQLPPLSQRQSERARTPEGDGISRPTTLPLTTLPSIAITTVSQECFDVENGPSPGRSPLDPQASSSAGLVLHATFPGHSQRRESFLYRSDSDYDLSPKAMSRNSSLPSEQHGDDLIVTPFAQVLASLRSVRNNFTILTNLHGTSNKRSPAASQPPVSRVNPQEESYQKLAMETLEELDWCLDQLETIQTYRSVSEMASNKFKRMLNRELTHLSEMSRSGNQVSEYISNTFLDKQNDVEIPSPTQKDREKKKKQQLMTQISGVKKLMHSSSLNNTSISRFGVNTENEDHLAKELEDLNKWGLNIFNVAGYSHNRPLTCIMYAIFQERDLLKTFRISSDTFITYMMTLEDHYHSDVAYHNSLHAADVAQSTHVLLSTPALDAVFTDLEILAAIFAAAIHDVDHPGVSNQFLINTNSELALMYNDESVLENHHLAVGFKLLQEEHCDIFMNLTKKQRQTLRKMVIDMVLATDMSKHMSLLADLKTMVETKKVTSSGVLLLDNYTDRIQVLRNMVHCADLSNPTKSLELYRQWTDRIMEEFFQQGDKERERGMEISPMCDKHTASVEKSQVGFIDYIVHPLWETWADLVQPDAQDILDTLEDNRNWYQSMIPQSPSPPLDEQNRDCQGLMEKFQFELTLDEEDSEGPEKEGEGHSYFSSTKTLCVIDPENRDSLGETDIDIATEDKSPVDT
(qHTS replaces the single test concentration by a dilution series.)
In the case of `CS(=O)(=O)N1CCC2(CCCN(Cc3ccncc3)C2)CC1`, the Potency entry is “inactive”. As for `c1ccc(CN2CC[C@@]3(CCCNC3)C2)cc1`, the Potency result was “inactive”. The same measure for `O=C(c1ccncc1)N1CCC[C@@]2(CCN(Cc3nccs3)C2)C1`: “inactive”; for `CCc1c(C(=O)OC)ncc2[nH]c3cc(OC)c(OC)cc3c12`: “inactive”; for `c1cc(CN2CC3(CCNCC3)C2)ccn1`: “inactive”. For `c1csc(CN2CC[C@@]3(CCCNC3)C2)n1`, the Potency result was “inactive”. The same measure for `COC(=O)N1CCC2(CCCN(C)C2)CC1`: “inactive”; for `O=C(O)C1=CCCN(CCOC(c2ccc(C(F)(F)F)cc2)c2ccc(C(F)(F)F)cc2)C1`: “inactive”. In the case of `c1ccc(CN2CCC3(CCNCC3)CC2)cc1`, the Potency entry is “inactive”. As for `Cc1noc(C)c1C(=O)N1CCC2(CCCN(CC(C)C)C2)CC1`, the entry is “inactive”. The same measure for `CN1CC[C@@]2(CCCN(C(=O)c3ccncc3)C2)C1`: “inactive”.

For `c1cnc(N2CCCC3(CCNCC3)C2)nc1`, the Potency entry is “inactive”. As for `c1ccc(N2CC3(CCNCC3)C2)cc1`, the entry is “inactive”; as for `Clc1ccccc1-c1cncnc1NCCc1cnc[nH]1`, “inactive”; as for `CN1CC[C@@]2(CCCN(C(=O)Oc3ccccc3)C2)C1`, “inactive”. On to `c1csc(CN2CCC3(CCNCC3)CC2)n1`, for which the Potency entry was “inactive”. As for `O=C(c1csnn1)N1CCC2(CC1)CN(Cc1ccncc1)C2`, the entry is “inactive”; as for `CC(C)NC(=O)N1CC[C@@]2(CCCNC2)C1`, “inactive”. The same measure for `c1ccc(N2CC3(CCNCC3)C2)nc1`: “inactive”. On to `CC(C)NC(=O)N1CCC2(CC1)CCN(C(=O)Oc1ccccc1)CC2`, for which the Potency result is “inactive”.

Regarding `CC(C)NC(=O)N1CCCC2(CCN(C(=O)Oc3ccccc3)CC2)C1`, the Potency result is “inactive”. For the molecule `CN1CCCC2(CCN(C(=O)Oc3ccccc3)CC2)C1`, the Potency entry was “inactive”. As for `CC(C)CN1CCC2(CC1)CCN(S(C)(=O)=O)CC2`, the entry is “inactive”; as for `CN1CCCC2(CCN(C(=O)c3csnn3)CC2)C1`, “inactive”.

Turning to `CC(C)CN1CCCC2(CCN(C(=O)c3ccncc3)CC2)C1`, the Potency result is “inactive”. Turning to `O=C(c1ccco1)N1CCC[C@@]2(CCN(Cc3ccncc3)C2)C1`, the Potency result was “inactive”. Regarding `O=C(Nc1ccccc1)N1CC2(CCN(C(=O)Oc3ccccc3)CC2)C1`, the Potency entry is “inactive”. The same measure for `CC(C)CN1CC[C@@]2(CCCN(C(=O)c3ccncc3)C2)C1`: “inactive”.

As to `Cc1noc(C)c1C(=O)N1CCC[C@@]2(CCN(CC(C)C)C2)C1`, the Potency result is “inactive”. For `CC(C)CN1CC2(CCN(C(=O)Oc3ccccc3)CC2)C1`, the Potency entry was “inactive”. For `O=C(Oc1ccccc1)N1CCC2(CCCN(Cc3ccccc3)C2)CC1`, the Potency result was “inactive”.

For the molecule `N#Cc1cccc(NC(=O)N2CC3(CCN(C(=O)Oc4ccccc4)CC3)C2)c1`, the Potency entry is “inactive”.

Turning to `O=C(c1cnccn1)N1CCC2(CC1)CN(Cc1ccncc1)C2`, the Potency entry is “inactive”. In the case of `O=C(Oc1ccccc1)N1CCC2(CC1)CN(Cc1ccncc1)C2`, the Potency entry is “inactive”.

With `CN1CCCC2(CCN(C(=O)c3ccco3)CC2)C1`, the Potency result is “inactive”.

Take `O=C(Nc1cccc(F)c1)N1CC2(CCNCC2)C1`: the Potency entry was “inactive”.
